Results taken from the supplement of paper PMC10849652.
The full data set covers some 8,800 targets. This sample favours those with a hit. About 0.5% of all pairs of compound and target were hits.

How the values were obtained:
Experiment in all cases: log2 fold change, soluble protein after heating vs DMSO (PISA); higher = thermal stabilisation; K562 lysate, 10 uM; active = over 0.2 and 3.5 SD of the protein, either way, in both replicates (recomputed)
[1] = compound: C#Cc1cccc(Nc2ncnc3cc(OCCOC)c(OCCOC)cc23)c1 [erlotinib]
Method in brief: (§1)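 To prepare the extract, K562 pellets were dounce-homogenised in PBS pH 7.4 with 1 mM MgCl2, giving crude material at 1 mg/mL protein. This was treated with 10 μM compound for 30 min, then heated in aliquots for 3 min over 48°C-58°C before pooling and addition of NP-40 to 0.5% at 4°C. Centrifugation at 21,000xg for 90 min left soluble protein in the supernatant, which TMTpro 16plex LC-MS/MS quantified with equalised channel sums. Results are log-two fold changes in thermal stability compared with solvent controls, from duplicates.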

[2] = compound: C/C(=N\NC(=O)C1=CC(=CC=C1)S(=O)(=O)N2CCOCC2)/C3=C(C=CC(=C3)Cl)O
Method in brief: as §1

[3] = compound: C1=CC(=CC=C1C2=NC3=C(N2)C=C(C=C3)C(=O)N)OC4=CC=C(C=C4)Cl
Method in brief: as §1

[4] = compound: C1=CC2=C(C=CC(=C2)/C=C\3/C(=O)NC(=NCC4=CC=CS4)S3)N=C1
Method in brief: as §1

[5] = compound: C1=CC2=NC=CN=C2C=C1/C=C/3\C(=O)NC(=O)S3
Method in brief: as §1

[6] = compound: C1=CC=C(C=C1)C2=NC(=C(N2)C3=CC=NC=C3)C4=CC(=C(C=C4)Cl)O
Method in brief: as §1

[7] = compound: C1=CC=C2C(=C1)C3=NNC4=CC=CC(=C43)C2=O
Method in brief: as §1

[8] = compound: C1CCN(C1)C(=O)NC2=CC=CC(=C2)NC3=NC=C(C(=N3)NCCC4=CN=CN4)Br
Method in brief: as §1

[9] = compound: C1CN(CCC1(CC2=CC=C(C=C2)Cl)N)C3=NC=NC4=C3C=CN4
Method in brief: as §1

[10] = compound: C1COCCN1CCN2C3=CC=CC=C3N=C2NC(=O)C4=CC(=CC=C4)[N+](=O)[O-] [IRAK-1-4 Inhibitor I]
Method in brief: as §1

[11] = compound: C=CC(=O)N1CCC[C@@H](n2nc(-c3ccc(Oc4ccccc4)cc3)c3c(N)ncnc32)C1 [ibrutinib]
Method in brief: as §1

[12] = compound: CC(=O)c1cnc2ccc(-c3cc(Cl)c(O)c(Cl)c3)nc2c1N[C@H]1CC[C@H](CN(C)C)CC1
Method in brief: as §1

[13] = compound: CC(C)(C)Cn1c(N)nc2ccc(-c3[nH]c(C(C)(C)C)nc3-c3ccc(F)cc3)nc21 [ralimetinib]
Method in brief: as §1

[14] = compound: CC(C)(O)CC(=O)NCCn1ccc2ncnc(Nc3ccc(Oc4cccc(C(F)(F)F)c4)c(Cl)c3)c21
Method in brief: as §1

[15] = compound: CC(C)C1=C2N=C(C=C(N2N=C1)NCC3=CC=CC=C3)NCCCCCCN
Method in brief: as §1

[16] = compound: CC1=C(C(CC(=O)N1)C2=CC=C(C=C2)C(F)(F)F)C(=O)NC3=C(C=C4C(=C3)C=NN4)F
Method in brief: as §1

[17] = compound: CC1=C(C2=C(C=C1)C(=O)C3=CC=CC=C3N2CCCN)C
Method in brief: as §1

[18] = compound: CC1=C(C=C(C=C1)NC(=O)C2=CC(=CC=C2)C(C)(C)C#N)NC3=CC4=C(C=C3)N=CN(C4=O)C
Method in brief: as §1

[19] = compound: CC1=C(C=C(C=C1)NC(=O)C2=CC(=CC=C2)N(C)C)NC(=O)C3=CC=C(C=C3)O
Method in brief: as §1

[20] = compound: CC1=CC=C(C=C1)SC2=C3C=C(SC3=CN=C2)C(=O)N
Method in brief: as §1

Measured: log2 fold change

IMMT (UniProt C9J406)
inactive: [1] 0.077 | [2] 0.041 | [3] -0.028 | [4] 0.001 | [5] 0.043 | [6] 0.028 | [7] -0.032 | [8] -0.222 | [9] 0.325 | [10] -0.016 | [11] 0.119 | [12] 0.046 | [13] 0.126 | [14] -0.14 | [15] -0.096 | [16] 0.099 | [17] -0.03 | [18] -0.002 | [19] 0.012 | [20] -0.015

HADHB (UniProt P55084)
UniProt P55084, sequence (P55084 whole entry, looked up): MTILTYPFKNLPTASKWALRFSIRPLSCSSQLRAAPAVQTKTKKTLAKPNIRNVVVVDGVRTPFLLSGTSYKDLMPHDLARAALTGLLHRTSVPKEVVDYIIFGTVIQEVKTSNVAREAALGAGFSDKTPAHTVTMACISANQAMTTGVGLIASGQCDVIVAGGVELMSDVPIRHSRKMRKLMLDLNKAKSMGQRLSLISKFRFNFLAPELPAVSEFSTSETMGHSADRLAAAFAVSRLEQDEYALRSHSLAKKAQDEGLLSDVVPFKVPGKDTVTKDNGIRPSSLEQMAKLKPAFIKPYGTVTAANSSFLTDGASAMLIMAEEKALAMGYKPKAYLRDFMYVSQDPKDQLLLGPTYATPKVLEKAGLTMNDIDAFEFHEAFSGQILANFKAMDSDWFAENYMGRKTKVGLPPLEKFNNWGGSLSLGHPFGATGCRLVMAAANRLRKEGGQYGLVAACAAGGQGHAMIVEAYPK
inactive: [1] -0.108 | [2] -0.039 | [4] -0.036 | [5] -0.128 | [6] -0.029 | [7] 0.011 | [8] -0.066 | [9] 0.062 | [10] 0.025 | [11] 0.086 | [12] -0.05 | [13] 0.002 | [14] 0.104 | [15] -0.024 | [16] -0.046 | [17] 0.028 | [18] 0.062 | [19] -0.03 | [20] 0.077
active: [3] 0.367

HNRNPUL2 (UniProt Q1KMD3)
UniProt Q1KMD3, sequence (Q1KMD3 whole entry, looked up): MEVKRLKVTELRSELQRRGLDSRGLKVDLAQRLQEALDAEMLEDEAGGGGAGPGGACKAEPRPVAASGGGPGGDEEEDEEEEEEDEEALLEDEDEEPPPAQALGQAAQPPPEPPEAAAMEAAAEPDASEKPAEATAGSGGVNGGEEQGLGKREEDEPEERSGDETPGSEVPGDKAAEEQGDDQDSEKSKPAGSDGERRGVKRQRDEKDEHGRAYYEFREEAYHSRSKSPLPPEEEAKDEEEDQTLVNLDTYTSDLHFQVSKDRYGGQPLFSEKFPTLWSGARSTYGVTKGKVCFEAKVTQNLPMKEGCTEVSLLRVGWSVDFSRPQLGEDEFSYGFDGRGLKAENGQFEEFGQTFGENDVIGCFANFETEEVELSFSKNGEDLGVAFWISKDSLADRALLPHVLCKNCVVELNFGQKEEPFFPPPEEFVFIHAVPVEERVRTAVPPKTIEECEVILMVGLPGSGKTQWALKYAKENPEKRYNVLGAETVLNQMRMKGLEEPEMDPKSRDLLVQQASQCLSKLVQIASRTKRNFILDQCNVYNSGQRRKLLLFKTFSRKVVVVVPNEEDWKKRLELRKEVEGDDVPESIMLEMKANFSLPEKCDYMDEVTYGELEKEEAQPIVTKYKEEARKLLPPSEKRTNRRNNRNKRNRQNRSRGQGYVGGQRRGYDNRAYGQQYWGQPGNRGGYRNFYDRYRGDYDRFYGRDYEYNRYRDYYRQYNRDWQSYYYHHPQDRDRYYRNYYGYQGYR
inactive: [1] -0.006 | [2] -0.002 | [3] 0.02 | [4] -0.004 | [5] -0.035 | [6] -0.006 | [7] -0.014 | [8] -0.001 | [9] -0.022 | [10] -0.003 | [11] -0.019 | [13] -0.018 | [14] -0.02 | [15] 0.021 | [16] -0.022 | [17] -0.03 | [18] 0.011 | [19] 0.032 | [20] 0
active: [12] -0.674

INPP4A (UniProt Q96PE3)
inactive: [1] 0.002 | [2] 0.007 | [3] 0.017 | [4] -0.005 | [5] -0.023 | [6] 0.099 | [7] 0.069 | [8] -0.018 | [9] -0.051 | [10] 0.066 | [11] -0.166 | [12] 0.001 | [13] 0.061 | [14] -0.013 | [15] -0.034 | [16] 0.02 | [17] -0.086 | [18] 0.022 | [19] -0.053 | [20] -0.025

HLCS (UniProt P50747)
inactive: [1] 0.019 | [2] -0.071 | [3] 0.013 | [4] 0.03 | [5] -0.017 | [6] -0.004 | [7] -0.019 | [8] 0.008 | [9] -0.034 | [10] -0.008 | [11] 0.012 | [12] 0.023 | [13] -0.005 | [14] -0.019 | [15] -0.025 | [16] 0.018 | [17] -0.015 | [18] 0.029 | [19] 0.057 | [20] -0.032

HEATR6 (UniProt Q6AI08)
UniProt Q6AI08, sequence (Q6AI08 whole entry, looked up): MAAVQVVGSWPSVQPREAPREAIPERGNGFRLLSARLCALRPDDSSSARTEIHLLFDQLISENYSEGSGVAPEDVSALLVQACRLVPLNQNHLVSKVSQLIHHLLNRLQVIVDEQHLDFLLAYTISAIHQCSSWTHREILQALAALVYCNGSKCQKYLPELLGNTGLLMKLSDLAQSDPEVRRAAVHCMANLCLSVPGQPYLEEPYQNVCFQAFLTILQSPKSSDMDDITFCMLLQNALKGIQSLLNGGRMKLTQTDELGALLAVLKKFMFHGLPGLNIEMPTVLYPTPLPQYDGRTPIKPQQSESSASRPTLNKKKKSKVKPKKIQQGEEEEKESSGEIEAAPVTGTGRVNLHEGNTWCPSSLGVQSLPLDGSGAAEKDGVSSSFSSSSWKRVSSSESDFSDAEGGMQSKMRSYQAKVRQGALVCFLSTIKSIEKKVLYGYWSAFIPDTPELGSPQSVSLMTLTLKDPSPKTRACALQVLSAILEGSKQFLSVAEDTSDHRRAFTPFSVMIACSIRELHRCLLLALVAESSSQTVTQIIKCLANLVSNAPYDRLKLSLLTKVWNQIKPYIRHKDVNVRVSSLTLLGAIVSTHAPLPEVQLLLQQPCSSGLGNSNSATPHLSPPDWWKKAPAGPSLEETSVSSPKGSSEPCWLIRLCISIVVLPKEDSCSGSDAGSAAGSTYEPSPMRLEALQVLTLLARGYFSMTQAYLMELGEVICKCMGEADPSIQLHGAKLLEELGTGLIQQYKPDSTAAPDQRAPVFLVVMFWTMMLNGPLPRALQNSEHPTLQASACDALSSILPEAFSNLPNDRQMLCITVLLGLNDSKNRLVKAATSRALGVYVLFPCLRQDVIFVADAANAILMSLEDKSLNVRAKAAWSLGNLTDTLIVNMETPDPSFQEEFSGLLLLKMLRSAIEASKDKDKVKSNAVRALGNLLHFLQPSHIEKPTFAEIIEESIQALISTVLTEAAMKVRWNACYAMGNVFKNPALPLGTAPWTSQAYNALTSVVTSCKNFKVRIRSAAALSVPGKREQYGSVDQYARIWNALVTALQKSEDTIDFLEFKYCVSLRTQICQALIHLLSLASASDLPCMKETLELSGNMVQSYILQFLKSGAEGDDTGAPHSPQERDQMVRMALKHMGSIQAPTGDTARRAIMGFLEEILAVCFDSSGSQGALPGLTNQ
inactive: [1] -0.033 | [2] 0.024 | [3] -0.002 | [4] 0.022 | [5] 0.085 | [6] -0.006 | [7] -0.026 | [8] -0.03 | [9] -0.007 | [10] -0.028 | [11] 0.045 | [12] -0.036 | [13] 0.064 | [14] -0.031 | [15] -0.051 | [16] 0.033 | [17] -0.069 | [18] -0.004 | [19] 0.083 | [20] -0.009

GTF2H1 (UniProt P32780)
inactive: [1] 0.044 | [2] 0.008 | [3] 0.012 | [4] -0.032 | [5] -0.011 | [6] 0.003 | [7] -0.013 | [8] 0.029 | [9] -0.005 | [10] -0.019 | [11] 0.023 | [12] 0.023 | [13] 0.026 | [14] 0.003 | [15] -0.005 | [16] 0.036 | [17] -0.022 | [18] 0.001 | [19] 0.054 | [20] 0.015

GON4L (UniProt Q3T8J9)
UniProt Q3T8J9, sequence (Q3T8J9 whole entry, looked up): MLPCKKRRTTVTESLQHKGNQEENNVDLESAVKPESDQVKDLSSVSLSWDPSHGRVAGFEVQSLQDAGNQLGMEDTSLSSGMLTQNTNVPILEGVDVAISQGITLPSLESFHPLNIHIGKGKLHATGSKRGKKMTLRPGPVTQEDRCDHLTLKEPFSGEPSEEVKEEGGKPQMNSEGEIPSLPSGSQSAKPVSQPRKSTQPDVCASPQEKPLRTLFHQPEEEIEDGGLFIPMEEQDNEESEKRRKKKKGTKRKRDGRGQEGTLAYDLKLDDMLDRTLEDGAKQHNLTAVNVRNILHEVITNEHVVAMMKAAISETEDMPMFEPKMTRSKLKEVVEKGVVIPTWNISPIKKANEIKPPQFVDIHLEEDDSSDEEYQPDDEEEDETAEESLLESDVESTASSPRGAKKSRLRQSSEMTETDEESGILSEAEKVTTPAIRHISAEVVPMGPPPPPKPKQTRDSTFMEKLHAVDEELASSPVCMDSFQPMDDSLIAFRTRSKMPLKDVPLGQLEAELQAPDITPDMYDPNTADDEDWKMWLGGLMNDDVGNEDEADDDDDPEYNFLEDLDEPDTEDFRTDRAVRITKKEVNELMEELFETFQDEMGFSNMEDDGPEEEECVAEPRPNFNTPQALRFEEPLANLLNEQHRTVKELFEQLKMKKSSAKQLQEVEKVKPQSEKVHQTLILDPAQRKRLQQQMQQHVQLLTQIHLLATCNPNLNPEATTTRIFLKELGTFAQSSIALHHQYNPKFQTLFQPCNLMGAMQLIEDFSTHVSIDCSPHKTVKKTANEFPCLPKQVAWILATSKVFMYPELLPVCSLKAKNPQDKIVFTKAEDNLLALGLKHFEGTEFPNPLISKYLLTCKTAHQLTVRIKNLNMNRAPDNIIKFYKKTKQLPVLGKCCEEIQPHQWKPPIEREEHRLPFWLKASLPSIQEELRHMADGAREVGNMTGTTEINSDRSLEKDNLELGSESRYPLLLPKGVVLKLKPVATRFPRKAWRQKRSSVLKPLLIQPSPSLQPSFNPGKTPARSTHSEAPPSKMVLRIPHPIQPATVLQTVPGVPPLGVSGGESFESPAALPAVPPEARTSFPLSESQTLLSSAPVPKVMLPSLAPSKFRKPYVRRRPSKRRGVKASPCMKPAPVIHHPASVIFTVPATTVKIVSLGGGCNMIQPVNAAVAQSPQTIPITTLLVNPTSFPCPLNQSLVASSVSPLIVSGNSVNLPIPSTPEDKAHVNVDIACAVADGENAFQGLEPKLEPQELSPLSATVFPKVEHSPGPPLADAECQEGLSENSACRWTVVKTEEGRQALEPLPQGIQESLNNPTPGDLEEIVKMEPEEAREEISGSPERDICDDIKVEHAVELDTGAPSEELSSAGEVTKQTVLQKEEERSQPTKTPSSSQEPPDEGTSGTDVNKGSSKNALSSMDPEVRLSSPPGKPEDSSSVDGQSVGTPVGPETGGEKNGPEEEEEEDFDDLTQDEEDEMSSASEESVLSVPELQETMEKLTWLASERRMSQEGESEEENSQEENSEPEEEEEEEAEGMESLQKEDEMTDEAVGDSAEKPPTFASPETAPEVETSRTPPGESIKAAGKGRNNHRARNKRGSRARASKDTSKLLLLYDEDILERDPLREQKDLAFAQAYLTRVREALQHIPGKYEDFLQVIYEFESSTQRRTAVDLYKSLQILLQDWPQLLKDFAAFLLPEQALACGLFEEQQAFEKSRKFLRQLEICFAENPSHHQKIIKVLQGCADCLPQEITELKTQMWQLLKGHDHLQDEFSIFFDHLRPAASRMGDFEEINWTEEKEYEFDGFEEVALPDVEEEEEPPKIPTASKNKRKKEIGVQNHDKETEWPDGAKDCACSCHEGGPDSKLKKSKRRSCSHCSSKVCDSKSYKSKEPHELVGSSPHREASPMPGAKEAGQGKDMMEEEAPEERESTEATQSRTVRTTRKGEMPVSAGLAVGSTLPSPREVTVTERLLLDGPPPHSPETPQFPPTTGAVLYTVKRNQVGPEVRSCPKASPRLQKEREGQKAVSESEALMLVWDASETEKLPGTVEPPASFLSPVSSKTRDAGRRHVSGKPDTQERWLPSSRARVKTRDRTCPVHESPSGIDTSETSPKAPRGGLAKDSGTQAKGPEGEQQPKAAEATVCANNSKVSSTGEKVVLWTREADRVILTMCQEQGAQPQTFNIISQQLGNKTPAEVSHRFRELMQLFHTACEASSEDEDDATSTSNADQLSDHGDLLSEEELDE
inactive: [1] -0.003 | [2] 0.016 | [3] 0.061 | [4] -0.038 | [5] -0.074 | [6] 0.053 | [7] 0.057 | [8] 0.026 | [9] -0.052 | [10] -0.039 | [11] 0.026 | [12] 0.022 | [13] 0.029 | [14] -0.042 | [15] -0.04 | [16] -0.02 | [17] -0.017 | [18] 0.01 | [19] 0.002 | [20] -0.044

HMBOX1 isoform 5 (UniProt Q6NT76)
inactive: [1] 0.045 | [2] -0.094 | [3] -0.004 | [4] 0.026 | [5] -0.037 | [6] -0.004 | [7] -0.057 | [8] -0.028 | [9] 0.004 | [10] -0.009 | [11] 0.051 | [12] 0.021 | [13] 0.026 | [14] 0.007 | [15] 0.072 | [16] -0.014 | [17] 0.052 | [18] 0.015 | [19] 0.005 | [20] 0.054

HMGB2 (UniProt P26583)
UniProt P26583, sequence (P26583 whole entry, looked up): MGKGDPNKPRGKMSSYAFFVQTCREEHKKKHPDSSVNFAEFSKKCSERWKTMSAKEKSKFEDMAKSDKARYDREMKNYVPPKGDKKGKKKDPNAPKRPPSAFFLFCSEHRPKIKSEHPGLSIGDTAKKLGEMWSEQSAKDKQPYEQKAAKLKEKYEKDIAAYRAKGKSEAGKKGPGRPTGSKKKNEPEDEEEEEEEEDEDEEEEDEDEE
inactive: [1] -0.007 | [2] 0.039 | [3] 0.007 | [4] 0.008 | [5] -0.017 | [6] 0.046 | [7] 0.013 | [8] 0.014 | [9] -0.008 | [10] -0.026 | [11] -0.038 | [12] 0.012 | [13] -0.034 | [14] 0.026 | [15] 0.014 | [16] -0.013 | [17] -0.001 | [18] -0.035 | [19] 0.015 | [20] -0.004

HSPA8 (UniProt P11142)
inactive: [1] -0.022 | [2] 0.003 | [3] 0.008 | [4] 0.002 | [5] -0.028 | [6] -0.004 | [7] 0.038 | [8] 0.016 | [9] -0.009 | [10] -0.008 | [11] -0.02 | [12] -0.002 | [13] -0.015 | [14] -0.003 | [15] 0.001 | [16] -0.022 | [17] 0.005 | [18] -0.013 | [19] -0.002 | [20] 0.009

GTF3C5 isoform 3 (UniProt Q9Y5Q8)
inactive: [1] -0.002 | [2] -0.042 | [3] -0.01 | [4] 0.007 | [5] -0.024 | [6] -0.019 | [7] -0.03 | [8] 0.072 | [9] 0.019 | [10] -0.015 | [11] 0.029 | [12] 0.034 | [13] 0.009 | [14] 0.005 | [15] -0.016 | [16] 0.025 | [17] -0.007 | [18] 0.015 | [19] 0.003 | [20] 0.008

KARS1 (UniProt Q15046)
inactive: [1] -0.015 | [2] 0.002 | [3] -0.04 | [4] -0.016 | [5] -0.005 | [6] 0.004 | [7] -0.021 | [8] -0.006 | [9] -0.021 | [10] -0.017 | [11] 0.009 | [12] 0.012 | [13] 0.016 | [14] 0.018 | [15] 0.001 | [16] -0.011 | [17] 0.024 | [18] -0.014 | [19] 0.015 | [20] 0.029

HK1 isoform 2 (UniProt P19367)
inactive: [1] -0.027 | [2] -0.006 | [3] 0.009 | [4] 0.006 | [5] 0.007 | [6] 0.007 | [7] -0.006 | [8] 0.001 | [9] 0.014 | [10] -0.002 | [11] -0.007 | [12] 0.005 | [13] -0.008 | [14] 0.021 | [15] -0.029 | [16] -0.029 | [17] 0.025 | [18] 0.023 | [19] 0.016 | [20] 0.008

HK2 (UniProt P52789)
inactive: [1] 0.013 | [2] 0.007 | [3] -0.045 | [4] 0.019 | [5] -0.01 | [6] 0.026 | [7] -0.027 | [8] -0.016 | [9] 0.004 | [10] -0.002 | [11] 0.021 | [12] -0.005 | [13] 0.019 | [14] 0.006 | [15] -0.029 | [16] -0.007 | [17] 0.006 | [18] 0.008 | [19] 0.002 | [20] 0.011
